{"source": "PubChem BioAssay (NCATS)", "note": "Inconclusive results are not listed. Values without a mark were called inactive. Calls of active or inactive are those of the source. The call rests on the fitted dose curve; in most records, active means well fitted curve in the direction sought with a large enough effect; inconclusive means small, poorly fitted or top-dose-only effect, or another doubt; inactive means no such curve, though single readings can be large; an effect the other way counts as inactive or inconclusive. Further: nearly all actives have a fitted effect of over 35% in size. Potency means the concentration at half of the fitted maximal effect.", "data": [{"assay": "BET inhibitor-based combinations targeting novel dependencies in MECOM-rearranged (r) AML: OCI-AML3 cell line (AID 2202232);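 on viability (% of control): plate controls were DMSO vehicle wells for no effect and wells without cells for full effect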", "settings": "CellTiter-Glo luminescence, 48 h; Potency: OCI-AML3 viability; series mostly up to 46 µM; viability (% of control): at the top concentration", "summary_of_the_method": "(§1)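 Cells were plated at 500 per well and exposed to an 11-point dose series of each drug for 48 hr. Viability was measured by CellTiter-Glo luminescence, normalized to DMSO and empty-well controls, and summarized as AUC and per-cell-line Z-AUC.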", "units": {"viability (% of control)": "%"}, "values": [{"smiles": "CC(O)(CS(=O)(=O)c1ccc(F)cc1)C(=O)Nc1ccc(C#N)c(C(F)(F)F)c1", "note": "(centres undefined)", "Potency": "0.0042 µM (active)"}, {"smiles": "Cc1cccc(C)c1NC(=O)CN1CCCC1=O", "viability (% of control)": 116}, {"smiles": "COC[C@H]1OC(=O)c2coc3c2[C@@]1(C)C1=C(C3=O)C2CCC(=O)[C@@]2(C)C[C@H]1OC(C)=O", "note": "(some centres undefined)", "Potency": "7.42 µM (active)"}]}, {"assay": "BET inhibitor-based combinations targeting novel dependencies in MECOM-rearranged (r) AML: HNT-34 cell line (AID 2202234)", "settings": "HNT-34 AML viability, CellTiter-Glo luminescence, 48 h; series mostly up to 46 µM; viability (% of control): at the top concentration", "summary_of_the_method": "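Activity is given as area under the curve and as Z-AUC, mean-centred within each cell line. It comes from 11-point dose curves normalized to DMSO and empty wells. CellTiter-Glo luminescence was read after 48 hr drug exposure of 500 cells/well.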", "units": {"viability (% of control)": "%"}, "values": [{"smiles": "CC(O)(CS(=O)(=O)c1ccc(F)cc1)C(=O)Nc1ccc(C#N)c(C(F)(F)F)c1", "note": "(centres undefined)", "viability (% of control)": 91.2}, {"smiles": "Cc1cccc(C)c1NC(=O)CN1CCCC1=O", "viability (% of control)": 110}, {"smiles": "COC[C@H]1OC(=O)c2coc3c2[C@@]1(C)C1=C(C3=O)C2CCC(=O)[C@@]2(C)C[C@H]1OC(C)=O", "note": "(some centres undefined)", "Potency": "5.9 µM (active)"}]}, {"assay": "BET inhibitor-based combinations targeting novel dependencies in MECOM-rearranged (r) AML: AML-191 cell line (AID 2202236)", "settings": "AML-191 viability, CellTiter-Glo luminescence, 48 h; series mostly up to 46 µM; viability (% of control): at the top concentration", "summary_of_the_method": "as §1", "units": {"viability (% of control)": "%"}, "values": [{"smiles": "CC(O)(CS(=O)(=O)c1ccc(F)cc1)C(=O)Nc1ccc(C#N)c(C(F)(F)F)c1", "note": "(centres undefined)", "viability (% of control)": 89.4}, {"smiles": "Cc1cccc(C)c1NC(=O)CN1CCCC1=O", "viability (% of control)": 105}, {"smiles": "COC[C@H]1OC(=O)c2coc3c2[C@@]1(C)C1=C(C3=O)C2CCC(=O)[C@@]2(C)C[C@H]1OC(C)=O", "note": "(some centres undefined)", "Potency": "6.61 µM (active)"}]}]}
